# Experiments:
# Test in all cases: PBM binding z-score (relative to random genomic background probes); higher = stronger binding; sequences stand for … in GC…GCGATTGACAGCGTAGAATGAAGG
# [1] = system: PPARg:RXRa DBDmut IVT, anti-RXR (DBD mutation: RXRa K156A/R161A, NR concentration 270 nM, RXRa partner concentration 90 nM)
# How it was run: (§1)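 Custom Agilent 4×180K protein-binding microarrays carried double-stranded probes, each with a 34-nt variable region. These regions held direct-repeat seeds, single-nucleotide variants, half-site ablations and random human genomic background sequences. Ligand-free nuclear receptor dimers were incubated on the arrays for 1 h, antibodies against each partner (one per run) detected binding, and scanned fluorescence was regression-normalized. Binding z-scores take the random background probes as reference.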
# [2] = system: PPARg:RXRa IVT, anti-PPARg (NR concentration 270 nM, RXRa partner concentration 90 nM)
# How it was run: as §1
# [3] = system: PPARg DBDmut:RXRa IVT, anti-PPARg (DBD mutation: PPARg1 K132A/R137A, NR concentration 270 nM, RXRa partner concentration 90 nM)
# How it was run: as §1
# [4] = system: PPARg DBDmut IVT, anti-PPARg (DBD mutation: PPARg1 K132A/R137A, NR concentration 270 nM)
# How it was run: as §1
# [5] = system: PPARg homodimer (NR concentration 180 nM)
# How it was run: as §1
# [6] = system: PXR:RXRa (NR concentration 270 nM, RXRa partner concentration 90 nM)
# How it was run: as §1
# [7] = system: PXR homodimer (NR concentration 270 nM)
# How it was run: as §1
# [8] = system: RARa:RXR (NR concentration 270 nM, RXRa partner concentration 90 nM)
# How it was run: as §1
# [9] = system: RARa homodimer (NR concentration 270 nM)
# How it was run: as §1
# [10] = system: RARb:RXRa (NR concentration 270 nM, RXRa partner concentration 90 nM)
# How it was run: as §1
# [11] = system: RARb homodimer (NR concentration 270 nM)
# How it was run: as §1
# [12] = system: RARg:RXRa (NR concentration 270 nM, RXRa partner concentration 90 nM)
# How it was run: as §1
# [13] = system: RARg homodimer (NR concentration 270 nM)
# How it was run: as §1
# [14] = system: RXRa DBDmut IVT, anti-RXR (DBD mutation: RXRa K156A/R161A, NR concentration 90 nM)
# How it was run: as §1
# [15] = system: RXRa homodimer (NR concentration 180 nM)
# How it was run: as §1
# [16] = system: THRa:RXRa (NR concentration 90 nM, RXRa partner concentration 90 nM)
# How it was run: as §1
# [17] = system: THRa homodimer (NR concentration 90 nM)
# How it was run: as §1
# [18] = system: VDR:RXRa (NR concentration 270 nM, RXRa partner concentration 90 nM)
# How it was run: as §1
# [19] = system: VDR homodimer (NR concentration 270 nM)
# How it was run: as §1
Sequence,PBM binding z-score [1],PBM binding z-score [2],PBM binding z-score [3],PBM binding z-score [4],PBM binding z-score [5],PBM binding z-score [6],PBM binding z-score [7],PBM binding z-score [8],PBM binding z-score [9],PBM binding z-score [10],PBM binding z-score [11],PBM binding z-score [12],PBM binding z-score [13],PBM binding z-score [14],PBM binding z-score [15],PBM binding z-score [16],PBM binding z-score [17],PBM binding z-score [18],PBM binding z-score [19]
CCAGACAGCTGAAAGGTAACTCAGTCTGGTACGC,-0.0276,-0.495,-0.361,-0.671,-0.141,-0.177,-0.344,0.0105,-0.368,0.0484,-0.175,-0.0986,-0.184,0.0606,0.212,0.0566,-0.51,-0.0821,-0.0523
CCTACTTGGTCAGGAGGTCACACACCGGATATGA,1.61,3.56,0.756,0.0151,3.23,4.26,1.05,4.89,2.31,3.75,4.48,4.98,4.1,0.751,5.02,3.59,2.33,3.89,2.54
TGAATGAGGTTAAAAATCAGGGAACGTGGCGTCG,1.43,1.8,0.361,0.195,-0.0328,0.848,-0.0817,1.45,-0.472,1.32,0.129,1.38,0.835,1.26,2.24,1.67,-0.0675,0.855,0.4
CCTACCAGGCCAGGGTCACTCAAGCATTTCGCTT,-0.315,1.13,-1.07,-1.26,1.75,2.39,0.0777,2.79,0.657,2.65,2.84,3.13,2.44,-0.231,3.18,2.98,1.56,2.7,1.29
CCTCGGAGCACAGAAGGTCAGAGCTGTCCGCTTT,0.355,-0.108,-1.25,-1.67,1.34,1.87,0.017,2.1,-0.245,2.62,3.08,2.63,2.37,0.0874,2.3,3.13,-0.478,1.33,-0.376
ACTATTAGTTGAGACGAGGGCAAACGATAGGTTG,0.0525,0.456,1.03,1.15,0.189,1.83,0.478,0.637,0.392,0.841,0.968,0.74,0.778,0.626,0.323,2.42,0.104,–,1.39
GTACCATGGTGAATAGGTCGTTGATGAGTAGGCG,0.107,0.275,-0.162,0.3,0.352,0.151,-0.347,0.29,-0.148,0.41,0.603,0.323,0.274,-0.264,0.592,0.133,-0.299,-0.0102,0.21
TCATATAGTTAAAAGGTGAAAGTCGGTGTGGTAA,3.12,2.36,1.13,0.7,2.01,1.38,0.951,2.72,2.03,2.02,1.92,1.69,0.989,1.66,2.31,1.6,0.712,1.52,0.721

# — the supplement of paper PMC6555819
